# Results from PubChem BioAssay (NCI).
# About 79,000 compounds went through this panel and 15% of them were active in at least one assay; those are over-represented in the sample as a whole. Values without a mark were called inactive. Activity calls are given as the source filed them. No stated cut-off is given here; in the data, active means growth inhibition above about 70%; inactive means the rest.
# Key:
# [1] = NCI Yeast Anticancer Drug Screen. Data for the wt1 strain (AID 149);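 further: 0% = growth of vehicle-treated wt1 cultures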; conditions: S. cerevisiae wt1 strain (SPY 50644) growth inhibition, stronger effect = higher value
# In short: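 Growth inhibition read against vehicle controls after compound exposure of the wt1 yeast strain.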
# [2] = NCI Yeast Anticancer Drug Screen. Data for the rad50EPP+ strain (AID 151);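 further: 0% = growth of vehicle-treated control cultures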; conditions: S. cerevisiae rad50 mutant strain, stronger effect = higher value
# In short: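 One strain with a rad50 alteration (rad50EPP+) was compound-treated, its growth then compared to that of vehicle controls.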
# [3] = NCI Yeast Anticancer Drug Screen. Data for the mgt1 strain (AID 153); conditions: S. cerevisiae mgt1 mutant growth inhibition, stronger effect = higher value
# In short: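 After exposure of the mgt1 yeast mutant to compound, growth was measured and reported as inhibition compared with vehicle controls.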
# [4] = NCI Yeast Anticancer Drug Screen. Data for the rad50 strain (AID 155);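 further: 0% = growth of vehicle-only cultures of the same strain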; conditions: S. cerevisiae rad50 strain growth inhibition, stronger effect = higher value
# In short: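 Readout: growth inhibition relative to vehicle-treated cultures. Compound exposure was carried out in a genetically defined yeast strain deficient in DNA damage repair.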
# [5] = NCI Yeast Anticancer Drug Screen. Data for the mec2-1 strain (AID 157); conditions: S. cerevisiae mec2-1 strain, stronger effect = higher value
# In short: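 Test agents were screened against the mec2-1 yeast strain, with defined DNA repair or cell cycle alteration. Growth was scored as inhibition against vehicle-only controls.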
# [6] = NCI Yeast Anticancer Drug Screen. Data for the rad14 strain (AID 159);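 further: 0% = growth of vehicle-treated control cultures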; conditions: S. cerevisiae rad14 strain growth inhibition, stronger effect = higher value
# In short: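 Growth inhibition vs vehicle controls; genetically altered yeast strain (DNA damage repair defect) treated with test compounds.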
# [7] = NCI Yeast Anticancer Drug Screen. Data for the sgs1 mgt1 strain (AID 161);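 further: 0% = growth of cultures given vehicle only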; conditions: S. cerevisiae sgs1 mgt1 strain, stronger effect = higher value
# In short: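 Inhibition of yeast growth, normalised to vehicle-treated controls, is reported for a strain bearing genetic alterations in DNA damage repair.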
# [8] = NCI Yeast Anticancer Drug Screen. Data for the CLN2oe strain (AID 163);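 further: 0% = growth of vehicle-only control cultures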; conditions: S. cerevisiae CLN2oe strain, stronger effect = higher value
# In short: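 Here, growth inhibition in a cell-cycle-altered yeast strain after compound exposure was quantified against vehicle control growth.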
# [9] = NCI Yeast Anticancer Drug Screen. Data for the cln2 rad14 strain (AID 165);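 further: 0% = growth equal to vehicle treated cultures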; conditions: S. cerevisiae cln2 rad14 strain, stronger effect = higher value
# In short: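 Growth of compound-exposed yeast (cln2 rad14 genotype) measured and expressed as inhibition relative to vehicle.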
# [10] = NCI Yeast Anticancer Drug Screen. Data for the bub3 strain (AID 167); conditions: S. cerevisiae bub3 mutant strain, stronger effect = higher value
# In short: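 Readout: yeast growth inhibition, expressed relative to vehicle-only wells. The test organism is a mutant strain from a panel with lesions in DNA repair or checkpoint genes.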
# [11] = NCI Yeast Anticancer Drug Screen. Data for the wt2 strain (AID 169);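 further: 0% = growth of vehicle-treated yeast cultures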; conditions: S. cerevisiae wt2 strain growth inhibition, stronger effect = higher value
# In short: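 Genetically defined yeast strains from a DNA-repair/cell-cycle panel were used. Compound-exposed yeast growth was measured, and the inhibition was calculated relative to vehicle treatment.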
# [12] = NCI Yeast Anticancer Drug Screen. Data for the mlh1 strain (AID 171);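 further: 0% = growth of vehicle-treated control cultures of the same strain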; conditions: S. cerevisiae mlh1 strain growth inhibition, stronger effect = higher value
# In short: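 Here the genetically defined yeast mutant is grown with each compound, and the extent to which its growth falls below that of vehicle-exposed cells is reported.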
# [13] = NCI Yeast Anticancer Drug Screen. Data for the sgs1 strain (AID 173);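 further: 0% = growth of vehicle-only control cultures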; conditions: S. cerevisiae sgs1 mutant, stronger effect = higher value
# In short: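 Relative growth inhibition, referenced to vehicle, was determined in a yeast strain with a defined alteration affecting DNA damage repair or cell cycle control after compound exposure.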
# [14] = NCI Yeast Anticancer Drug Screen. Data for the mlh1 rad18 strain (AID 175); conditions: S. cerevisiae mlh1 rad18 strain growth inhibition, stronger effect = higher value
# In short: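 In this whole-cell yeast screen, a strain with altered DNA damage repair is challenged with compound, and its growth is measured against matched vehicle-treated controls.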
# [15] = NCI Yeast Anticancer Drug Screen. Data for the rad18 strain (AID 177); conditions: S. cerevisiae rad18 mutant growth inhibition, stronger effect = higher value
# In short: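 Screen uses a yeast strain with a defined lesion in DNA damage repair; compound effect is read as loss of growth compared to untreated vehicle cultures.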
# [16] = at 5.0 µM (retest, dose inferred, filed as 0.5)
# [17] = at 50.0 µM (retest, dose inferred, filed as 5.0)
compound,measurement,setting,value
COc1cc(NCCCCCNC(C)C)c2ncccc2c1Cl,growth inhibition,[1]; at 1.2 µM,-2%
same,growth inhibition,[1]; at 3.7 µM,3%
same,growth inhibition,[1]; at 11.0 µM,1%
same,growth inhibition,[1]; at 33.0 µM,2%
same,growth inhibition,[1]; at 100.0 µM,-8%
same,growth inhibition,[2]; at 1.2 µM,1%
same,growth inhibition,[2]; at 3.7 µM,-1%
same,growth inhibition,[2]; at 11.0 µM,1%
same,growth inhibition,[2]; at 33.0 µM,9%
same,growth inhibition,[2]; at 100.0 µM,13%
same,growth inhibition,[3]; at 1.2 µM,-5%
same,growth inhibition,[3]; at 3.7 µM,-3%
same,growth inhibition,[3]; at 11.0 µM,1%
same,growth inhibition,[3]; at 33.0 µM,3%
same,growth inhibition,[3]; at 100.0 µM,33%
same,growth inhibition,[4]; at 1.2 µM,-1%
same,growth inhibition,[4]; at 3.7 µM,2%
same,growth inhibition,[4]; [16],8%
same,growth inhibition,[4]; at 11.0 µM,4%
same,growth inhibition,[4]; at 33.0 µM,7%
same,growth inhibition,[4]; [17],12%
same,growth inhibition,[4]; at 50.0 µM,49.7%
same,growth inhibition,[4]; at 100.0 µM,24%
same,growth inhibition,[5]; at 1.2 µM,-1%
same,growth inhibition,[5]; at 3.7 µM,2%
same,growth inhibition,[5]; [16],-3%
same,growth inhibition,[5]; at 11.0 µM,3%
same,growth inhibition,[5]; at 33.0 µM,4%
same,growth inhibition,[5]; [17],13%
same,growth inhibition,[5]; at 50.0 µM,6.65%
same,growth inhibition,[5]; at 100.0 µM,10%
same,growth inhibition,[6]; at 1.2 µM,0%
same,growth inhibition,[6]; at 3.7 µM,5%
same,growth inhibition,[6]; at 11.0 µM,15%
same,growth inhibition,[6]; at 33.0 µM,24%
same,growth inhibition,[6]; at 100.0 µM,24%
same,growth inhibition,[7]; [16],5%
same,growth inhibition,[7]; [17],28%
same,growth inhibition,[7]; at 50.0 µM,52.5%
same,growth inhibition,[8]; at 1.2 µM,0%
same,growth inhibition,[8]; at 3.7 µM,-6%
same,growth inhibition,[8]; at 11.0 µM,6%
same,growth inhibition,[8]; at 33.0 µM,14%
same,growth inhibition,[8]; at 100.0 µM,36%
same,growth inhibition,[9]; [16],8%
same,growth inhibition,[9]; [17],41%
same,growth inhibition,[9]; at 50.0 µM,26.8%
same,growth inhibition,[10]; at 1.2 µM,-2%
same,growth inhibition,[10]; at 3.7 µM,-1%
same,growth inhibition,[10]; [16],6%
same,growth inhibition,[10]; at 11.0 µM,3%
same,growth inhibition,[10]; at 33.0 µM,11%
same,growth inhibition,[10]; [17],38%
same,growth inhibition,[10]; at 50.0 µM,36.5%
same,growth inhibition,[10]; at 100.0 µM,25%
same,growth inhibition,[11]; at 1.2 µM,-2%
same,growth inhibition,[11]; at 3.7 µM,-1%
same,growth inhibition,[11]; at 11.0 µM,0%
same,growth inhibition,[11]; at 33.0 µM,7%
same,growth inhibition,[11]; at 100.0 µM,6%
same,growth inhibition,[12]; at 1.2 µM,-1%
same,growth inhibition,[12]; at 3.7 µM,-1%
same,growth inhibition,[12]; at 11.0 µM,1%
same,growth inhibition,[12]; at 33.0 µM,7%
same,growth inhibition,[12]; at 100.0 µM,15%
same,growth inhibition,[13]; at 1.2 µM,-1%
same,growth inhibition,[13]; at 3.7 µM,-2%
same,growth inhibition,[13]; at 11.0 µM,3%
same,growth inhibition,[13]; at 33.0 µM,13%
same,growth inhibition,[13]; at 100.0 µM,23%
same,growth inhibition,[14]; [16],5%
same,growth inhibition,[14]; [17],38%
same,growth inhibition,[14]; at 50.0 µM,56.8%
CCCCCCCCCCCCCCCCOCC(Cl)COP(=O)(O)OP(=O)(O)OCC1OC(n2cnc3c(N)ncnc32)C(O)C1O (stereo unspecified),growth inhibition,[1]; at 1.2 µM,21%
same,growth inhibition,[1]; at 3.7 µM,35%
same,growth inhibition,[1]; at 11.0 µM,46%
same,growth inhibition,[1]; at 33.0 µM,54%
same,growth inhibition,[1]; at 100.0 µM,51%
same,growth inhibition,[2]; at 1.2 µM,20%
same,growth inhibition,[2]; at 3.7 µM,24%
same,growth inhibition,[2]; at 11.0 µM,43%
same,growth inhibition,[2]; at 33.0 µM,67%
same,growth inhibition,[2]; at 100.0 µM,97% (active)
same,growth inhibition,[3]; at 1.2 µM,15%
same,growth inhibition,[3]; at 3.7 µM,14%
same,growth inhibition,[3]; at 11.0 µM,55%
same,growth inhibition,[3]; at 33.0 µM,68%
same,growth inhibition,[3]; at 100.0 µM,85% (active)
same,growth inhibition,[4]; at 1.2 µM,14%
same,growth inhibition,[4]; at 3.7 µM,28%
same,growth inhibition,[4]; [16],49%
same,growth inhibition,[4]; at 11.0 µM,75% (active)
same,growth inhibition,[4]; at 33.0 µM,86% (active)
same,growth inhibition,[4]; [17],93% (active)
same,growth inhibition,[4]; at 50.0 µM,54.4%
same,growth inhibition,[4]; at 100.0 µM,86% (active)
same,growth inhibition,[5]; at 1.2 µM,14%
same,growth inhibition,[5]; at 3.7 µM,6%
same,growth inhibition,[5]; [16],36%
same,growth inhibition,[5]; at 11.0 µM,19%
same,growth inhibition,[5]; at 33.0 µM,11%
same,growth inhibition,[5]; [17],73% (active)
same,growth inhibition,[5]; at 50.0 µM,33.4%
same,growth inhibition,[5]; at 100.0 µM,47%
same,growth inhibition,[6]; at 1.2 µM,10%
same,growth inhibition,[6]; at 3.7 µM,6%
same,growth inhibition,[6]; at 11.0 µM,29%
same,growth inhibition,[6]; at 33.0 µM,35%
same,growth inhibition,[6]; at 100.0 µM,46%
same,growth inhibition,[7]; [16],74% (active)
same,growth inhibition,[7]; [17],96% (active)
same,growth inhibition,[7]; at 50.0 µM,88.4% (active)
same,growth inhibition,[8]; at 1.2 µM,2%
same,growth inhibition,[8]; at 3.7 µM,2%
same,growth inhibition,[8]; at 11.0 µM,-4%
same,growth inhibition,[8]; at 33.0 µM,24%
same,growth inhibition,[8]; at 100.0 µM,31%
same,growth inhibition,[9]; [16],24%
same,growth inhibition,[9]; [17],79% (active)
same,growth inhibition,[9]; at 50.0 µM,-30.4%
same,growth inhibition,[10]; at 1.2 µM,-12%
same,growth inhibition,[10]; at 3.7 µM,-25%
same,growth inhibition,[10]; [16],10%
same,growth inhibition,[10]; at 11.0 µM,-8%
same,growth inhibition,[10]; at 33.0 µM,9%
same,growth inhibition,[10]; [17],73% (active)
same,growth inhibition,[10]; at 50.0 µM,28.2%
same,growth inhibition,[10]; at 100.0 µM,39%
same,growth inhibition,[11]; at 1.2 µM,-2%
same,growth inhibition,[11]; at 3.7 µM,-3%
same,growth inhibition,[11]; at 11.0 µM,11%
same,growth inhibition,[11]; at 33.0 µM,19%
same,growth inhibition,[11]; at 100.0 µM,57%
same,growth inhibition,[12]; at 1.2 µM,10%
same,growth inhibition,[12]; at 3.7 µM,-1%
same,growth inhibition,[12]; at 11.0 µM,53%
same,growth inhibition,[12]; at 33.0 µM,63%
same,growth inhibition,[12]; at 100.0 µM,78% (active)
same,growth inhibition,[13]; at 1.2 µM,40%
same,growth inhibition,[13]; at 3.7 µM,64%
same,growth inhibition,[13]; at 11.0 µM,93% (active)
same,growth inhibition,[13]; at 33.0 µM,95% (active)
same,growth inhibition,[13]; at 100.0 µM,92% (active)
same,growth inhibition,[14]; [16],36%
same,growth inhibition,[14]; [17],92% (active)
same,growth inhibition,[14]; at 50.0 µM,48%
same,growth inhibition,[15]; at 1.2 µM,-4%
same,growth inhibition,[15]; at 3.7 µM,0%
same,growth inhibition,[15]; at 11.0 µM,22%
same,growth inhibition,[15]; at 33.0 µM,39%
same,growth inhibition,[15]; at 100.0 µM,59%
